From PubChem BioAssay
An excerpt weighted towards active compounds, which were near 7.4% of everything screened.
SMN2 splice enh: increases expression of the SMN2 splice variant; HEK293 SMN2-luciferase splicing reporter, luminescence, 30-36 h; Potency, µM (series often up to 46.1 µM), usual class: activators; 210,000 compounds, 2.8% hits; AID 1458; further: nearly all actives have a fitted effect of over 55% in size
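HEK293 cells carry an SMN2 […]–luciferase reporter in which exon 7 inclusion puts luciferase in frame. Cells were plated 10-12 h before compound addition, then incubated 30-36 h at 37C. ONE-Glo luminescence was read; sodium butyrate at 4.5 mM final served as control.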
FLuc modulator: inhibits or activates purified firefly luciferase, miR-21 counter-screen; purified FLuc, Km substrates, luminescence inhibition; 360,000 compounds, 6.9% hits; AID 588342; Potency, µM (highest dose often 57.5 µM), most hits filed as inhibitors; further: nearly all actives have a fitted effect of over 55% in size
Target sequence (P08659 whole entry, looked up): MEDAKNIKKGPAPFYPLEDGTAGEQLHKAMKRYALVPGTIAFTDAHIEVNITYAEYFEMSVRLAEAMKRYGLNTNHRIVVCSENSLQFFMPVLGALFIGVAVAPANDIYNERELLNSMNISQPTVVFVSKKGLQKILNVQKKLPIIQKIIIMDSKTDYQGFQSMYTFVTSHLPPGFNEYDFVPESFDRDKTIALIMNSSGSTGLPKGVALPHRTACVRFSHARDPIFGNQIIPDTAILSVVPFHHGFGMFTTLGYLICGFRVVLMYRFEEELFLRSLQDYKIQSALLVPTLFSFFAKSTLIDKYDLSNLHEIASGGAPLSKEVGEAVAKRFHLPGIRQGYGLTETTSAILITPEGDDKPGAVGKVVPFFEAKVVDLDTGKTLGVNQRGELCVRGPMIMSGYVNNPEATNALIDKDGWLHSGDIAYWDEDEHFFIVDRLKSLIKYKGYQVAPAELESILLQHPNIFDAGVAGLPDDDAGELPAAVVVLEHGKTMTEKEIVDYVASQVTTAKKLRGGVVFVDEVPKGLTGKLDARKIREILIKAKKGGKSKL
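Purified P. pyralis luciferase (10nM final) with 10uM D-luciferin and 10uM ATP (Km levels) in 50mM Tris acetate pH 7.5, 10mM Mg acetate, 0.01% Tween-20, 0.05% BSA; qHTS 6-point titration, ~60 µM downward; luminescence read.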
NPC1 promoter act: activates the NPC1 promoter | 320,000 compounds, 2.4% hits | AID 485313 | Huh7 NPC1 promoter luciferase reporter, 24 h | Potency, µM (titrated, usually from 9.22 µM), usual class: activators; further: nearly all actives have a fitted effect of over 60% in size
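Cells: Huh7 expressing luciferase under the NPC1 promoter, 1500/well. Seeded 2 h, compound added, incubated 24 h at 37 °C. Luciferase reagent, 10 min ambient, then luminescence.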
ELG1 genotoxic: genotoxicity induction in ELG1-luciferase HEK293T cells; HEK293T ELG1-luciferase reporter, luminescence, 16 h; Potency, µM (top dose mostly 46 µM), actives largely listed as activators; 330,000 compounds, 1.3% hits; AID 504466; further: nearly all actives have a fitted effect of over 60% in size
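Genotoxicity was scored as increased ELG1-luciferase reporter signal, measured by ONE-Glo luminescence (30 min, room temperature). Compound or vehicle exposure of the HEK293T reporter cells lasted 16 hr at 37°C.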
Rab9 prom act: Rab9 promoter activation | Potency, µM (titrated, usually from 9.22 µM), most hits filed as activators | 320,000 compounds, 2.8% hits | AID 485297 | Huh7 Rab9 promoter-luciferase reporter, luminescence, 24 h; further: nearly all actives have a fitted effect of over 60% in size
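Steps: seed 1500 Huh7 Rab9-luc cells per well, rest 2 h at 37 °C; add compound in DMSO; incubate 24 h; add luciferase reagent, 10 min ambient; read luminescence.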
Of the large screens only hits and unclear results are named; the others gave an inactive call. The call rests on the fitted dose curve; in most records, active means well fitted curve in the direction sought with a large enough effect; inconclusive means small, poorly fitted or top-dose-only effect, or another doubt; inactive means no such curve, though single readings can be large; an effect the other way counts as inactive or inconclusive.

O=C(/C=C/Nc1ccc(F)c(F)c1)c1ccc(Br)cc1	SMN2 splice enh 12.6µM, FLuc modulator 1.51µM, NPC1 promoter act 2µM, ELG1 genotoxic inconclusive, Rab9 prom act 2.51µM
O=C(NNC(=O)c1ccccc1Cl)c1ccc2c(=O)n3c(nc2c1)CCC3	none (no result: SMN2 splice enh, FLuc modulator)
CCOc1ccccc1-c1n[nH]c(=S)o1	none
COc1ccc2nc(C)c3cc(C)oc3c2c1	none
NCCC(O)C(=O)NC1C[C@@H](N)[C@H](O[C@@H]2OC(CN)C(O)C(O)C2O)C(O)[C@H]1O[C@H]1OC(CO)C(O)C(N)C1O (stereo partly specified)	none (no result: FLuc modulator, NPC1 promoter act, ELG1 genotoxic, Rab9 prom act)
Cc1c2cnn(CC(=O)N3CCN(c4ccccc4)CC3)c(=O)c2c(C)n1Cc1ccc(F)cc1	FLuc modulator inconclusive (no result: NPC1 promoter act, ELG1 genotoxic, Rab9 prom act)
Nc1ccc(C(=O)Nc2cccc(N)c2)cc1	FLuc modulator 21µM, NPC1 promoter act inconclusive, Rab9 prom act inconclusive (no result: SMN2 splice enh)
C=CCOc1cccc(CNc2cccc(C(=O)O)c2)c1	FLuc modulator 9.5µM, NPC1 promoter act inconclusive, Rab9 prom act inconclusive (no result: SMN2 splice enh)
Cc1cccc2c1cnn2C(=O)Nc1cc(F)ccc1F	FLuc modulator 0.67µM, NPC1 promoter act inconclusive, ELG1 genotoxic inconclusive, Rab9 prom act 0.28µM (no result: SMN2 splice enh)
CC(=O)c1csc(Nc2ccccc2Cl)n1	FLuc modulator 19µM, NPC1 promoter act 3.2µM, ELG1 genotoxic inconclusive, Rab9 prom act 2.8µM (no result: SMN2 splice enh)
COc1cccc(Nc2nnc(SCC(=O)N3CCOCC3)s2)c1	FLuc modulator 19µM
Cc1ccc2nc(-c3ccc(N4C(=O)CC(N5CCC(C(N)=O)CC5)C4=O)cc3)sc2c1 (stereo unspecified)	FLuc modulator 2.7µM, ELG1 genotoxic inconclusive
CSc1nc2ccc(NC(=O)c3cc4ccccc4o3)cc2s1	FLuc modulator 1.1µM, NPC1 promoter act 1.6µM, ELG1 genotoxic inconclusive, Rab9 prom act 2.5µM (no result: SMN2 splice enh)
CC(C)C(=O)Nc1nnc(SCc2cc(=O)n3ccccc3n2)s1	none (no result: SMN2 splice enh, NPC1 promoter act, ELG1 genotoxic, Rab9 prom act)
Fc1ccccc1N1CCN(c2nccn3nc(-c4ccc(Br)cc4)cc23)CC1	none (no result: NPC1 promoter act, ELG1 genotoxic, Rab9 prom act)
O=C(c1cccs1)N1CCn2c1nc1ccccc12	SMN2 splice enh 12.6µM, FLuc modulator inconclusive, NPC1 promoter act 2.82µM, ELG1 genotoxic inconclusive, Rab9 prom act 3.98µM
Cc1ccccc1-c1nc2cc(NC(=O)C3CC3)ccc2o1	FLuc modulator 1.7µM, NPC1 promoter act 0.45µM, ELG1 genotoxic 4.6µM, Rab9 prom act 0.5µM (no result: SMN2 splice enh)
CCOC(=O)c1cnn(-c2ccc(C(F)(F)F)cn2)c1N	SMN2 splice enh inconclusive, FLuc modulator 10.7µM, NPC1 promoter act inconclusive, ELG1 genotoxic inconclusive, Rab9 prom act inconclusive
O=C(/C=C/Nc1ccc(F)c(F)c1)c1cccs1	FLuc modulator 0.953µM, NPC1 promoter act 3.16µM, ELG1 genotoxic inconclusive, Rab9 prom act 2.51µM (no result: SMN2 splice enh)
O=C(O)Cn1nnc(-c2ccc(OCc3ccccc3Cl)cc2)n1	FLuc modulator 19µM (no result: SMN2 splice enh)
CCC(Sc1nc2nccnc2c(=O)n1Cc1ccccc1Cl)C(=O)NC1CCCCC1 (stereo unspecified)	none (no result: SMN2 splice enh, NPC1 promoter act, ELG1 genotoxic, Rab9 prom act)
Cc1ccc(/C=C2/Sc3ccccc3N(CC(=O)NCC3CCCO3)C2=O)cc1 (stereo unspecified)	FLuc modulator inconclusive (no result: SMN2 splice enh)
O=C(Nc1nc2ccc([N+](=O)[O-])cc2s1)c1ccco1	SMN2 splice enh 3.5µM, FLuc modulator 2.1µM, NPC1 promoter act 1.6µM, Rab9 prom act 0.79µM
COc1cccc(C(=O)O/N=C(\N)c2ccccn2)c1	FLuc modulator 0.076µM, NPC1 promoter act 2.5µM, ELG1 genotoxic inconclusive, Rab9 prom act 3.2µM (no result: SMN2 splice enh)
CCC(Sc1nc2ncccc2o1)C(=O)Nc1ccc(OC)c(OC)c1 (stereo unspecified)	none (no result: SMN2 splice enh, NPC1 promoter act, ELG1 genotoxic, Rab9 prom act)
CCOC(=O)c1cnn(-c2nc(C)cc(C)n2)c1N	FLuc modulator inconclusive
Cc1cc(C(=O)Nc2cccc([N+](=O)[O-])c2C)cs1	none (no result: SMN2 splice enh)
CCCn1c(C)nc2c(NCCCCN(C)C)nc(C)nc21	none (no result: FLuc modulator, NPC1 promoter act, ELG1 genotoxic, Rab9 prom act)
O=C(CSc1nnc(-c2ccc(F)cc2)o1)N1CCCCC1	FLuc modulator inconclusive, NPC1 promoter act inconclusive, ELG1 genotoxic 21µM, Rab9 prom act inconclusive (no result: SMN2 splice enh)
CC(C)c1ccc(C(=O)NC2=NCCS2)cc1	SMN2 splice enh 2µM, FLuc modulator 1.9µM, NPC1 promoter act 0.562µM, ELG1 genotoxic 1.64µM, Rab9 prom act 0.398µM
CCOc1ccc(OCC)c(NS(=O)(=O)c2c(C)[nH]c(=O)[nH]c2=O)c1	none (no result: SMN2 splice enh, NPC1 promoter act, ELG1 genotoxic, Rab9 prom act)
C#CCCOC(=O)N1C2=NC(C(=O)OC)=C(C(=O)OC)[C@@H]3N(CC#CC)c4ccccc4[C@]23C[C@H]1C(=O)OC	none (no result: FLuc modulator, NPC1 promoter act, ELG1 genotoxic, Rab9 prom act)
CCOc1ccccc1NC(=S)Nc1ncccc1C	FLuc modulator inconclusive (no result: SMN2 splice enh)
CSc1ccc(-c2nnn(Cc3ccccn3)n2)cc1	SMN2 splice enh inconclusive, FLuc modulator 12µM, NPC1 promoter act 3.98µM, ELG1 genotoxic inconclusive, Rab9 prom act 2.51µM
COc1ccc(OC(=O)c2nc(SCc3ccccc3C)ncc2Cl)cc1	none (no result: NPC1 promoter act, ELG1 genotoxic, Rab9 prom act)
CCNC(=S)NNC(=O)c1cc(-c2ccc(OC)cc2)nc2ccccc12	SMN2 splice enh 7.94µM, FLuc modulator 0.0757µM, NPC1 promoter act inconclusive, ELG1 genotoxic inconclusive, Rab9 prom act inconclusive
Cc1cc(N(CCO)CCO)ccc1N=Nc1cc(F)ccc1F	SMN2 splice enh inconclusive, FLuc modulator 24µM, NPC1 promoter act inconclusive, ELG1 genotoxic inconclusive, Rab9 prom act inconclusive
Oc1cccc(/C=N/c2c(-c3ccco3)nc3ccccn23)c1	FLuc modulator 6.01µM, NPC1 promoter act inconclusive, ELG1 genotoxic inconclusive, Rab9 prom act inconclusive
Oc1ccc(C23CC4CC(CC(C4)C2)C3)cc1O	FLuc modulator 15µM (no result: SMN2 splice enh)
CC1(C)N=C(c2ccc(F)cc2)C(=O)N1CC(=O)Nc1ccccc1Cl	none (no result: NPC1 promoter act, ELG1 genotoxic, Rab9 prom act)
Cc1ccc(-c2nnn(CC(=O)N(CC(=O)NCCC(C)C)c3ccc(F)cc3)n2)cc1	none (no result: NPC1 promoter act, ELG1 genotoxic, Rab9 prom act)
O=C(Cn1c(=O)n(-c2ccccc2)c(=O)c2ccc(C(=O)NCc3ccc4c(c3)OCO4)cc21)Nc1ccc(F)c(Cl)c1	none (no result: NPC1 promoter act, ELG1 genotoxic, Rab9 prom act)
N#C/C(=C\c1ccccc1OCC(=O)O)c1nc2ccccc2[nH]1	FLuc modulator inconclusive (no result: SMN2 splice enh)
Cc1ccc2c(c1)N(C(=O)Nc1cccc3c1CCCC3)CCO2	none (no result: SMN2 splice enh, NPC1 promoter act, ELG1 genotoxic, Rab9 prom act)
